The panel holds about 83,000 compounds, 20% with a hit somewhere; the sample as a whole holds those more often.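 48-hour exposure, single concentration, 96-well plates; percent growth endpoint where 0 means no net growth. Active: below 10.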 Activity calls are given as the source filed them.
Assays:
Assay in all cases: NCI-60 one-dose screen, 48 h (100 = growth as untreated, 0 = no growth, -100 = all killed)
Conditions in all cases: 10 µM unless noted
NCI-H23 lung = test system: NCI-H23 lung
NCI-H226 lung = test system: NCI-H226 lung
NCI-H322M lung = test system: NCI-H322M lung
HOP-62 NSCLC = test system: HOP-62 NSCLC
NCI-H460 lung = test system: NCI-H460 lung
HOP-92 NSCLC = test system: HOP-92 NSCLC
NCI-H522 lung = test system: NCI-H522 lung
A549/ATCC NSCLC = test system: A549/ATCC NSCLC
786-0 renal = test system: 786-0 renal
COLO 205 colon = test system: COLO 205 colon

Measured: growth

C=C(C)[C@@H]1CC[C@]2(C)[C@H](C=CC3=C4C[C@@](C)(CO)CC[C@]4(C)CC[C@]32C)[C@@]1(C)CCCN
inactive: NCI-H226 lung 90.8%
active: NCI-H23 lung -37.1% | NCI-H322M lung -14.3% | HOP-62 NSCLC -54.9% | NCI-H460 lung -86.2% | HOP-92 NSCLC -52.9% | NCI-H522 lung -43.1% | A549/ATCC NSCLC -62.2% | 786-0 renal -97.3% | COLO 205 colon -64.4%

CCN1C(=O)N(CC)C2C1NN=c1s/c(=C\c3ccc(OC)cc3)c(=O)n12 (stereo not given)
active: NCI-H460 lung 4.22% | NCI-H522 lung -9.26% | COLO 205 colon -7.08%
inactive: NCI-H23 lung 32.2% | NCI-H226 lung 60.5% | NCI-H322M lung 45.9% | HOP-62 NSCLC 37.1% | HOP-92 NSCLC 33% | A549/ATCC NSCLC 10% | 786-0 renal 20.8%

Cn1c2ccccc2c2c3c(c4c5cc(Br)ccc5n(C)c4c21)C(=O)N(O)C3=O
inactive: NCI-H226 lung 14.8% | NCI-H322M lung 31.8% | HOP-92 NSCLC 40.8% | NCI-H522 lung 25.4% | A549/ATCC NSCLC 40.3% | 786-0 renal 14.6% | COLO 205 colon 23.2%
active: NCI-H23 lung 2.91% | HOP-62 NSCLC 0.364% | NCI-H460 lung 4.42%

COc1cc(/C=C/c2cc(/C=C/c3ccc(O)c(OC)c3)n(C(=O)Nc3ccc(Cl)cc3)n2)ccc1O
active: NCI-H23 lung 3.16% | NCI-H226 lung 5.73% | NCI-H460 lung 9.41% | HOP-92 NSCLC -4.7% | NCI-H522 lung -4.94% | A549/ATCC NSCLC 4.03% | 786-0 renal -2.2% | COLO 205 colon 7.57%
inactive: NCI-H322M lung 22.1% | HOP-62 NSCLC 17.1%

O=C(Nc1ccc(Oc2cccc(Cl)c2)c(Cl)c1)c1cccnn1
inactive: NCI-H23 lung 84.1% | NCI-H226 lung 78.8% | NCI-H322M lung 93.9% | HOP-62 NSCLC 101% | NCI-H460 lung 99.8% | HOP-92 NSCLC 84.4% | NCI-H522 lung 73.6% | A549/ATCC NSCLC 75.3% | 786-0 renal 77.4% | COLO 205 colon 106%

S=c1ccnc[nH]1
inactive: NCI-H23 lung 103% | NCI-H226 lung 107% | NCI-H322M lung 114% | HOP-62 NSCLC 109% | NCI-H460 lung 105% | HOP-92 NSCLC 76.2% | NCI-H522 lung 65.8% | A549/ATCC NSCLC 98.2% | 786-0 renal 89.7% | COLO 205 colon 102%

c1cc(OCCCCCOc2cccc(-c3nc4ccccc4[nH]3)c2)cc(-c2nc3ccccc3[nH]2)c1
inactive: NCI-H226 lung 10.2% | NCI-H322M lung 23.1% | HOP-62 NSCLC 39.1% | A549/ATCC NSCLC 13.9% | 786-0 renal 19.8%
active: NCI-H23 lung 3% | NCI-H460 lung 6.73% | HOP-92 NSCLC -29.3% | NCI-H522 lung -14.8% | COLO 205 colon -59.1%

Nc1ncnc2c1N=C(c1ccc(F)cc1)CC(c1cccc(Nc3ccnc4cc(Cl)ccc34)c1)N2 (stereo not given)
inactive: NCI-H23 lung 77.9% | NCI-H226 lung 91.5% | NCI-H322M lung 89.6% | HOP-62 NSCLC 73.5% | NCI-H460 lung 81.3% | HOP-92 NSCLC 67.8% | NCI-H522 lung 99.7% | A549/ATCC NSCLC 83.5% | 786-0 renal 61.9% | COLO 205 colon 49.8%

Cc1c2cnccc2c(C)c2c1c1cc(CO)ccc1n2C
active: NCI-H23 lung -46.1% | NCI-H226 lung -68.5% | NCI-H322M lung -40.2% | HOP-62 NSCLC -48.8% | NCI-H460 lung -32.5% | HOP-92 NSCLC -20% | NCI-H522 lung -72.6% | A549/ATCC NSCLC -28.2% | 786-0 renal -13.1% | COLO 205 colon -51.2%

O=Nc1ccc(NC(=O)Nc2ccc([N+](=O)[O-])cc2)cc1
inactive: NCI-H23 lung 87.5% | NCI-H226 lung 99.6% | NCI-H322M lung 103% | HOP-62 NSCLC 110% | NCI-H460 lung 91.5% | HOP-92 NSCLC 56.5% | NCI-H522 lung 78.8% | A549/ATCC NSCLC 95.6% | 786-0 renal 86.5% | COLO 205 colon 116%

O=[N+]([O-])c1ccccc1Sc1ccccc1[N+](=O)[O-]
inactive: NCI-H23 lung 93.7% | NCI-H226 lung 98.5% | NCI-H322M lung 91.4% | HOP-62 NSCLC 92.8% | NCI-H460 lung 103% | HOP-92 NSCLC 78.6% | NCI-H522 lung 87.8% | A549/ATCC NSCLC 87.2% | 786-0 renal 93.4% | COLO 205 colon 110%

CC/C(=C(/c1ccc(O)cc1)c1ccc(OCCN2CCCCC2)cc1)c1ccc(OC)cc1
active: COLO 205 colon -28.9%
inactive: NCI-H23 lung 79.2% | NCI-H226 lung 103% | NCI-H322M lung 90.2% | HOP-62 NSCLC 83.5% | NCI-H460 lung 57.4% | HOP-92 NSCLC 70.2% | NCI-H522 lung 74.7% | A549/ATCC NSCLC 64.4% | 786-0 renal 57.1%

From PubChem BioAssay (NCI)
